LmPK inhibitor = LmPK (Leishmania mexicana) enzyme inhibition; purified LmPK, Kinase-Glo ATP luminescence, 1 h; Potency, µM (highest dose often 57.5 µM), without a hit: at the top dose activity change, negative = inhibition, actives largely listed as inhibitors; hit rate 0.37% among 290,000; AID 1721; also: potency is read from the fitted curve at half-maximal effect
Target sequence (Q27686 whole entry, looked up): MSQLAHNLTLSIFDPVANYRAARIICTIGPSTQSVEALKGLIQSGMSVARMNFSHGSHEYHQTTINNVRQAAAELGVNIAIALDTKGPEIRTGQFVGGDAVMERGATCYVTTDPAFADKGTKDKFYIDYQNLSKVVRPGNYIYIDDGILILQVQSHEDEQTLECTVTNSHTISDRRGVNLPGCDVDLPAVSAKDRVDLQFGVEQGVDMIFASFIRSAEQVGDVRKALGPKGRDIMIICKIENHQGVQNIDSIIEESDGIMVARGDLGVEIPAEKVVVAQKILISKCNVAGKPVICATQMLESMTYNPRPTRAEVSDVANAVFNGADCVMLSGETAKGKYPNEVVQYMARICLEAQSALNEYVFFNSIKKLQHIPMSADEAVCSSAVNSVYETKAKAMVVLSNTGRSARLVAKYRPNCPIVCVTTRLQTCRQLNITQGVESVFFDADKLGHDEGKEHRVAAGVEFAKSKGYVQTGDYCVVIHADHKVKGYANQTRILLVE
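ATP generated from ADP (0.1 mM) and PEP (0.5 mM) by 0.1 nM LmPK over 1 h at room temperature (pH 7.2 imidazole buffer) was detected by coupled luciferase luminescence. Values were normalized to uninhibited and no-enzyme wells.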
VACV mCherry inh = inhibitors of vaccinia virus infection (mCherry reporter signal). hit rate 0.63% among 310,000. AID 720579. Potency, µM (doses to about 36.5 µM), inactives show at the highest dose activity change, negative = inhibition, usual class: inhibitors. Vaccinia virus mCherry reporter infection, fluorescence; calls by dose curve; tested in A549 cells; also: potency is read from the fitted curve at half-maximal effect; nearly all actives have a fitted effect of over 35% in size
HCMV antiviral = human cytomegalovirus inhibition. HFF cells, HCMV-luciferase reporter, 72 h; stronger effect = lower value. activity change, negative = inhibition, % at 57.5 µM. hit rate 4.5% among 410,000. AID 1259415; in the data active = activity change below about -60%; inconclusive = no clear call, values can overlap the other calls; inactive = above about -39%
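Two-dose cell screen: HFF monolayers treated with compounds and infected with luciferase-expressing HCMV at 1 PFU/cell, 72 h at 37C, then lysed for luciferase measurement.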
VACV Venus inh = vaccinia inhibition (Venus reporter) | Potency, µM (highest dose often 36.5 µM), for the others: top-dose activity change, negative = inhibition, actives largely listed as inhibitors | hit rate 0.46% among 330,000 | Vaccinia virus Venus reporter expression, fluorescence | AID 720580; calls by dose curve; tested in A549 cells; also: potency is read from the fitted curve at half-maximal effect; nearly all actives have a fitted effect of over 30% in size
TbPYK inhibitor = T. brucei pyruvate kinase inhibition; Potency, µM (highest dose often 76.8 µM), inactives show top-dose activity, negative = inhibition, hits mostly inhibitors; hit rate 0.12% among 410,000; TbPYK enzyme, Kinase-Glo Plus ATP luminescence, 45 min; Q57TT1; also: potency is read from the fitted curve at half-maximal effect; nearly all actives have a fitted effect of over 50% in size
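In this concentration-response screen, enzyme-free wells defined baseline while DMSO plates tracked drift. Each reaction combined TbPYK, substrate, compound and 130 uM ADP for 45 min at room temperature. Kinase-Glo Plus luminescence gave the signal.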
* = called active by the depositor; i = inactive; ? = inconclusive; . = no result given; [ ] = another dose, or the depositor's remark. Most compounds without a hit are left out; they make up all but 5% or so of the library. Unless noted, calls follow the shape of the dose curve; as a rule, active = well fitted curve in the direction sought with a large enough effect; inconclusive = small, poorly fitted or top-dose-only effect, or another doubt; inactive = no such curve, though single readings can be large; an effect the other way counts as inactive or inconclusive. % is scaled to controls: 0 for no effect and ±100 for the full control effect.

SMILES | LmPK inhibitor | VACV mCherry inh | HCMV antiviral | VACV Venus inh | TbPYK inhibitor
O=C(CSc1nnnn1C1CC1)Nc1cccc(S(=O)(=O)N2CCCC2)c1 | . | -11% | -75* | -5% | -4%
Cc1ccc[n+](CC(=O)/C=C2\N(C)c3ccccc3C2(C)C)c1 | -2% | ? | -98* | -27% | 6%
Cc1ccc(CN2C(=O)C(O)(c3c(C)[nH]c4ccccc34)c3ccccc32)cc1 (stereo unspecified) | . | -8% | 17 | -5% | -12%
CCOc1ccc(COC(=O)C2CC(=O)N(CCc3ccccc3)C2)cc1OC (stereo unspecified) | . | . | 0 | . | -1%
Cc1ccc(NC(=O)c2nc(S(=O)(=O)Cc3ccccc3F)ncc2Cl)cc1 | . | -21% | . | -18% | .
O=C(O)c1cccc(N2C(=O)C=CC2=O)c1 | . | -19% | -17 | -9% | ?
CC(=NNC(=S)N1CCC1)c1ccccn1 | . | ? | -101* | ? | 3%
COc1ccccc1N(C)c1cc2c(c3c1ccn3C)C1CCC2C1 (stereo unspecified) | . | 64% | -89* | 6% | -2%
COc1ccc(NC(=O)Cn2c(=O)oc3cc(S(=O)(=O)NC(C)C)ccc32)cc1OC | . | -13% | 0 | -7% | 6%[15.4 µM]
COc1ccc(-n2nc3c(N4CCCC(C(=O)NCc5ccc(C)cc5)C4)nnc(C)c3c2C)cc1 (stereo unspecified) | . | -24% | -72* | -28% | 1%
CCOC(=O)c1sc(NC(=O)c2ccncc2)c(C#N)c1C | 0% | -19% | -68* | -8% | -12%
COc1ccc(-c2nnc(OC)c3ccccc23)cc1 | -3% | . | ? | . | 0%
COc1ccc(/C=N/Nc2nc(Nc3ccccc3)nc(N3CCCC3)n2)cc1[N+](=O)[O-] | 3%[11.5 µM] | -15% | ? | ? | 2%
CCc1cnc2c(c1SCC(=O)Nc1ccc(C)cc1C)c(=O)n(C)c(=O)n2C | . | -4% | 2 | -9% | -7%
Cc1nc(Nc2ccccc2)sc1C(=O)Nc1ccccc1 | 2% | -29% | 17 | -24% | -3%
O=C(O)C1=C(OCc2ccccc2)C(=O)NCC1 | 0% | i | -6 | -4% | 3%
CCc1ccc(C(C)NC(=O)/C=C/c2ccc(Br)cc2)cc1 (stereo unspecified) | 3% | -9% | -18 | -13% | 4%
Cc1cc(C)c(S(=O)(=O)/N=C2\C=C(NS(=O)(=O)c3ccccc3)C(=O)c3ccccc32)c(C)c1 | 0% | ? | 55 | 2% | -17%
O=S(=O)(Nc1cccc(S(=O)(=O)N2CCCCC2)c1)c1ccc(Cl)s1 | . | -4% | -67* | -9% | 1%
Cc1cccc(-n2ncc3c(=O)[nH]c(SCC(=O)NCCC4=CCCCC4)nc32)c1 | . | . | -17 | . | 2%
S=C(NCc1ccccn1)NN=Cc1ccccn1 | . | 0% | -99* | ? | -15%
CCOC(=O)N1CCN(c2ccc(S(=O)(=O)N3CCOCC3)cc2[N+](=O)[O-])CC1 | . | i | -11 | -10% | -1%
COc1ccc(-c2c[n+]3c(n2-c2ccccc2)SCC3)cc1 | 0% | i | -80* | -17% | 2%
Cc1cccc(CN2CCC(N3CC(C)OC(C)C3)CC2)c1 (stereo unspecified) | -5% | -4% | 17 | -5% | 25%
O=C(CNc1ccccc1)N/N=C/c1ccc([N+](=O)[O-])o1 | 1% | . | -82* | . | -1%
SMILES | LmPK inhibitor | VACV mCherry inh | HCMV antiviral | VACV Venus inh | TbPYK inhibitor
COc1ccc(CNC(=O)c2cnn(-c3ccc(OC)cc3)c2C2CCN(C(=O)OC(C)(C)C)CC2)cc1 | . | -23% | 0 | -22% | 8%[15.4 µM]
CN1C(=O)[C@H](Cc2ccc([N+](=O)[O-])cc2)NC1=S | 0% | i | -72* | -16% | 13%
CCCC(=O)C1=C(c2cccc(OC)c2)N(C(=O)CCC)n2c(C)nnc2S1 | . | ? | -95* | -24% | -9%
COc1ccc(C=CC(=O)c2ccc(OC)c(OC)c2)cc1O | . | ? | 47 | 10µM* | -9%
CCCCn1nnnc1C(CCc1ccccc1)N1CCC(n2c(=O)[nH]c3ccccc32)CC1 (stereo unspecified) | . | ? | -101* | ? | 8%
O=C(Cn1nnc(-c2ccccc2Cl)n1)Nc1cccc(S(=O)(=O)N2CCCC2)c1 | . | -8% | -25 | -15% | 0%
O=C(c1cnc2ccccn2c1=O)N1CCCc2ccccc21 | -8% | . | -64* | . | -8%
